High-throughput results deposited in PubChem BioAssay by The Scripps Research Institute Molecular Screening Center.
Only some compounds are listed: those with a hit (about 4.1% of all), similar ones and a draw of the others.
DAX1 inh-1: DAX1 (NR0B1) inhibitors, primary screen, cell-based, HEK293, Gal4-DAX1, luciferase luminescence. Nuclear receptor subfamily 0 group B member 1 (Homo sapiens), P51843. HEK293 Gal4-DAX1 luciferase reporter. inhibition, % at 6.75 µM. 340,000 tested, 0.99% active. AID 504766, 2011;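 active means inhibition above the mean over all tested compounds plus 3 SD, cut at about 4.2% in these data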;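 further: 0% = DAX1-transfected cells with DMSO and 100% = empty-vector control cells with DMSO; inhibition shows as a rise in luminescence from relieved DAX1 repression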
Target sequence (P51843 207-470 limits assumed): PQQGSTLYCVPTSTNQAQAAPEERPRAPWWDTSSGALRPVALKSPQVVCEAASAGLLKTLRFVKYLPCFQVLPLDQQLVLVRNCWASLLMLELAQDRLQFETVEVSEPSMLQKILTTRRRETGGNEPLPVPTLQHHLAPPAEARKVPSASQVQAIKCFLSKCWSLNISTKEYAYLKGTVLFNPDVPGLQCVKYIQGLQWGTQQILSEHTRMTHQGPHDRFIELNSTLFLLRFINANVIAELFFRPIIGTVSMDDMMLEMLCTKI
hgDAF-12 ag: H. glycines DAF-12 receptor agonists, primary screen, cell-based, luminescence, HEK293, GAL4 fusion, UAS-luciferase; Nuclear hormone receptor DAF-12 (Heterodera glycines), GAL4 fusion; HEK293 GAL4-hgDAF12 UAS-luciferase reporter, agonist luminescence; normalized to butyrate control; activation, % at 6.8 µM; 370,000 tested, 1.8% active;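 active means activation above a cutoff set at the mean of all screened compounds plus 3 SD, cut at about 10% in these data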;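 further: 0% = DMSO wells and 100% = sodium butyrate wells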
ssDAF12 agonist: S. stercoralis DAF-12 nuclear receptor activators, primary screen, cell-based, luminescence, HEK293, GRIP1 co-expression, lit1-tk-luc | HEK293 ssDAF-12/GRIP1 lit1-tk-luc reporter; % of 3 µM dafachronic acid response | Nuclear hormone receptor DAF-12 (Strongyloides stercoralis) | AID 652126, 2013 | 370,000 tested, 1% active | activation, % at 6.8 µM;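 active means activation above the mean over all tested compounds plus 3 SD, cut at about 0.9% in these data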;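 further: 0% = DMSO-only wells and 100% = 3 µM delta7-dafachronic acid wells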
hcDAF12 agonist: H. contortus DAF-12 nuclear receptor activators, primary screen, cell-based, luminescence, HEK293, lit1-tk-luc reporter; activation, % at 6.8 µM; 370,000 tested, 1.4% active; HEK293 hcDAF-12 lit1-tk-luc reporter; 0% DMSO, 100% Δ7-dafachronic acid;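 active means activation above the mean of all tested compounds plus 3 SD, cut at about 5.5% in these data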;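 further: 100% = response to 3 µM Δ7-dafachronic acid high control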
DAX1 inh-2: DAX1 (NR0B1) inhibitors on StAR promoter, primary screen, cell-based, luminescence, SF-1 (NR5A1), full-length DAX-1; HEK293T StAR-luciferase reporter, SF-1/DAX-1 repression relief; inhibition, % at 6.8 µM; 370,000 tested, 1.1% active;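 active means inhibition above the mean over all tested compounds plus 3 SD, cut at about 3.6% in these data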;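 further: 0% = DAX-1 cells with DMSO and 100% = cells lacking DAX-1 with DMSO; higher inhibition means more luminescence from relief of DAX-1 repression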
hgDAF12 conf: H. glycines DAF-12 receptor agonists, confirmation, cell-based, luminescence, HEK293, GAL4-LBD fusion; shares compounds with hgDAF-12 ag; HEK293 GAL4-hgDAF12 luciferase reporter, agonist mode; percent of butyrate response; activation, % at 6.8 µM; 3,300 tested, 80% active; AID 743050, 2013;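 active means mean activation over triplicate wells above the hit cutoff derived from the earlier primary screen, cut at about 11% in these data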;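 further: 0% = DMSO low control and 100% = 2 mM sodium butyrate high control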
LXR ag 2: LXR agonists, Gal4 luciferase reporter, confirmation, counter-screen for hgDAF-12 agonist project, cell-based, luminescence, HEK293, H. glycines campaign; activation, % at 6.8 µM; 3,300 tested, under 10 active; 24 h; AID 743051, 2013; shares compounds with hgDAF-12 ag;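 active means mean activation of the triplicate above a set limit carried over from the primary screen, none filed active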
* hit, by the source's call; · = not tested or not shown.

SMILES	DAX1 inh-1	hgDAF-12 ag	ssDAF12 agonist	hcDAF12 agonist	DAX1 inh-2	hgDAF12 conf	LXR ag 2
FC(F)(F)c1cnc(-c2cnc(-c3ccccn3)nc2)c(Cl)c1	-1	17*	0	1	4.4*	14*	1
CCCCCCN1CCN(C2CN(Cc3cn(Cc4ccccc4)nn3)S(=O)(=O)C2)CC1 (stereo not drawn)	·	0	-2	0	0	·	·
O=C(Cc1ccc(Cl)c(Cl)c1)Nc1ccc(S(=O)(=O)Nc2ccon2)cc1	·	4	1	-2	0	·	·
CC(C)(C)OC(=O)N/N=C/c1ccc(Br)cc1	4	21*	-1	3	4.2*	16*	1
COc1ccc(C(=O)Nc2nc3cc4c(cc3s2)OCO4)c(OC)c1	2	17*	-1	2	3	17*	1
CCCn1ncc2c(Nc3ccc(C)c(C)c3)ncnc21	0	13*	0	6.5*	1	7	1
C/C(=N\NC(=O)c1ccccc1)c1cccc(Br)c1	2	14*	0	3	1	7	0
COc1ccc(NC(=O)C2Cc3c(-c4ccccc4Oc4ccccc4)ccnc3O2)cc1 (stereo not drawn)	·	-2	-2	-3	-2	·	·
CC(=O)OCC(=O)C1(O)CCC2C3CC(C)C4=CC(=O)C=CC4(C)C3=CCC21C (stereo not drawn)	-1	-2	-1	-1	1	·	·
Cc1cc(C(=O)CN2CCC(C)CC2)c(C)n1-c1ccc(F)cc1	1	14*	0	1	3	13*	1
COc1ccc(OCc2cc(C(=O)N(C)CC3CCCCO3)no2)c(Cl)c1 (stereo not drawn)	1	2	0	1	0	·	·
COc1cccc(Nc2nc3ccc(OC)cc3s2)c1	2	17*	0	3	3	18*	1
CCOC(=O)NC[C@@]1(C(=O)OC)CC(=O)N(Cc2ccc(Cl)cc2)[C@@H]1c1ccc(OC)cc1	·	-2	0	4	-1	·	·
COc1ccc(CN2C[C@]3(C=C(C)Cn4c(=O)n(-c5ccccc5)c(=O)n43)N=C2NC(=O)c2ccccc2)c(OC)c1	·	2	-2	-2	-1	·	·
c1ccc(Cn2c(SCc3nc4ccccc4s3)nnc2-c2ccco2)cc1	0	1	0	2	-1	·	·
CC(=O)/C=C(\C)Nc1ccc(-c2cnc(-c3ccccc3)o2)cc1	4	18*	1	6.2*	4.0*	13*	1
O=C(c1cc2c([nH]c1=O)CCCC2)N1CCc2c([nH]c3ccccc23)C1c1ccccc1F (stereo not drawn)	0	0	1	2	0	·	·
C/C(=N\NC(=O)c1c[nH]c2ccccc12)c1ccccn1	1	7	0	4	1	·	·
COc1ccc(CCC(=O)NNC(=S)NCc2ccc(F)cc2)cc1	4	14*	-1	-2	-1	0	0
O=c1[nH]c(/C=C/c2ccccc2Cl)nc2ccccc12	2	14*	0	2	2	21*	1
O=C(Nc1ccc(-c2nc3cccnc3s2)cc1)c1ccc(Cl)nc1	1	4	-1	0	1	·	·
CCC(CC)c1nnc(NC(=O)C2COc3ccccc3O2)s1 (stereo not drawn)	2	14*	-1	3	2	6	1
COc1ccc(OC)c2nc(-c3ccc4c(c3)OCO4)ccc12	5.7*	15*	1	6.4*	2	18*	1
CC(=O)Nc1cncc(-c2ccccc2F)n1	·	-2	-1	-1	-1	·	·
COCCN1C[C@@H](CO)O[C@@H](n2cnc3c(NC(C)C)ncnc32)C1	·	-1	-1	-1	1	·	·
